This assay concerns the target Cellular tumor antigen p53 (Homo sapiens) (UniProt P04637). Kind of assay: Primary qHTS for small molecule compounds that upregulate eGFP-tagged delta133p53alpha (in N-terminal) cells. (AID 2060322). Also: nearly all actives have a fitted effect of over 75% in size.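 As to activation: series mostly up to about 56 µM; 0% = DMSO vehicle and 100% = reference activator.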 Particulars: NCI-H358 eGFP-delta133p53alpha fluorescence, 24 h; activation: active compounds read high. A digest of the protocol:
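NCI-H358 cells pre-induced 24 h with 10 ng/ml doxycycline for eGFP-delta133p53alpha, plated dox-free and exposed 24 h at 37C to titrated compounds. Fixed, Hoechst-stained; gated GFP peak intensity by laser scanning cytometry, normalized to DMSO (0%) and 57.5 uM 5-azacytidine (100%).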

Among the data in PubChem BioAssay (NCATS) are activation and Potency values, retold here.

Values joined by “and” are separate entries in the source; they are usually repeats but may differ in a detail not shown here. Equal values may be shown once. Inconclusive results are not listed. Values without a mark were called inactive. Active and inactive are the calls of the source. Calls follow the shape of the dose curve; as a rule, active = well fitted activation curve with a large enough effect; inconclusive = small, poorly fitted or top-dose-only effect; inactive = no such curve, though single readings can be large or run the other way. Residues, ends and D or L forms follow the SMILES beside them.
Potency is read from the fitted curve at half-maximal effect.

Cellular tumor antigen p53 (Homo sapiens), sequence (P04637 whole entry, looked up): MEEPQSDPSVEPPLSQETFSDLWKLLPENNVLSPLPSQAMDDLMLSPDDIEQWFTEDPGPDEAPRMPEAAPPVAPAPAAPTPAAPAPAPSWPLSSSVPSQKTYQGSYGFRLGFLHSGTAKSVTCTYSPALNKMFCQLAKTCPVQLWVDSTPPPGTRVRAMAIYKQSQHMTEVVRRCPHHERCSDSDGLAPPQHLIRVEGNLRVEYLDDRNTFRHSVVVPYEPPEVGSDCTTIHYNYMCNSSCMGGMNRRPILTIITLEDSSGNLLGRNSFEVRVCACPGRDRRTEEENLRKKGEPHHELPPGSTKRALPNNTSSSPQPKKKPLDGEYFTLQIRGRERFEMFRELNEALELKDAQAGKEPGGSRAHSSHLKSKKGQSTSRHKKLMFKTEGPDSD

As to `CC(C)C(=O)OCc1cccc(OC(=O)[C@@H]2N3C(=O)[C@@H](NC(=O)Cc4ccccc4)[C@H]3SC2(C)C)c1`, the activation was -5.86%.
Same read-out and setting: the same measure for `Nc1nc(F)nc2c1ncn2[C@@H]1O[C@H](COP(=O)(O)O)[C@@H](O)[C@H]1O`: -4.99%; for `N#CC(=C(O)c1ccc(Cl)cc1Cl)c1nc2cc(Cl)ccc2c(=O)[nH]1`: 7.18%.
As for `CCn1cc(C(=O)O)c(=O)c2cnc(N3CCCC3)nc21`, the activation is 3.95%.
Take `N=C1N=C(N)c2cc3ccccc3cc21`: the Potency was 35.5 µM (active).
Take `CN1CCCCC1CCN1c2ccccc2Sc2ccc(S(C)=O)cc21` (stereo unspecified): the activation was -3.95%.
Turning to `NCc1ccccc1Sc1ccccc1CO`, the activation was 15.3%.
Same read-out and setting: the same measure for `Cc1ccccc1N=Nc1ccc(N=Nc2c(O)ccc3ccccc23)c(C)c1`: -17.5%; for `CC(=O)[C@@]1(O)CC[C@H]2[C@@H]3C[C@H](C)C4=CC(=O)C=C[C@]4(C)[C@@]3(F)[C@@H](O)C[C@@]21C`: -11.7%.
Still for that read-out and setting: the figure for `CN1CCCC(CC2c3ccccc3Sc3ccccc32)C1` (stereo unspecified) is 14.2%; for `NC(N)=Nc1nc(CSCCC(N)=NS(N)(=O)=O)cs1` it is 11%; for `CC(C)[N+](C)(C)CC(O)COc1cccc2ccccc12` (stereo unspecified) it is -17.5%.
Consider `Nc1ccc([N+](=O)[O-])c(C(F)(F)F)c1`, for which the activation was -10.7%.
Take `CO/N=C(/C(=O)N[C@@H]1C(=O)N2C(C(=O)OCOC(=O)C(C)(C)C)=C(C)CS[C@H]12)c1csc(N)n1`: the activation was -20.9%.
Regarding `COc1ccc(NS(=O)(=O)c2ccc(N)cc2)nn1`, the activation was 6.69%.
Take `COc1cc2nc(N3CCCCC3)nc(NC3CCN(C)CC3)c2cc1OC`: the Potency was 38.5 µM (active).
Regarding `O=S(=O)(O)c1ccc(O)cc1`, the activation is 5.08%.
For `CNC(=O)c1cccc(-c2ccc3c(N4CCOC[C@H]4C)nc(N4CCOC[C@H]4C)nc3n2)c1`, the activation is 19.5%.
In the case of `Oc1c(I)cc(I)c2cccnc12`, the activation was -5.86%.
The same measure, in the same setting: the figure for `Cc1onc(-c2c(Cl)cccc2Cl)c1C(=O)Cl` is -15.3%; for `C[C@@H]1C[C@H]2[C@@H]3CCC4=CC(=O)C=C[C@]4(C)[C@@]3(F)[C@@H](O)C[C@]2(C)[C@@]1(O)C(=O)COC(=O)c1ccncc1` it is -8.37%.
On the same count and under the same terms, the figure for `CC(NN)c1ccccc1` (stereo unspecified) is 6.69%.
On the same count and under the same terms, the figure for `N#Cc1ccc(-c2csc(NN=C3CCCC3)n2)cc1` is -8.94%; for `O=C(COCCOCCOCC(=O)Nc1c(I)cc(I)c(C(=O)O)c1I)Nc1c(I)cc(I)c(C(=O)O)c1I` it is 10%.
In the case of `C[C@H](N)C(=O)N[C@@H](C)C(=O)NC1[C@H]2CN(c3nc4c(cc3F)c(=O)c(C(=O)O)cn4-c3ccc(F)cc3F)C[C@@H]12` (stereo partly specified), the activation was -33.3%.
With `C[C@@H](O)[C@H]1C(=O)N2C(C(=O)O)=C(S[C@@H]3CN[C@H](C(=O)N(C)C)C3)[C@H](C)[C@H]12`, the activation is 7.34%.
Take `COc1cc(C(=O)N2CCOCC2)cc(OC)c1OC`: the activation was 20.9%.
On the same count and under the same terms, the figure for `CC(C)c1cc2c(cc1S(=O)(=O)O)[C@@]1(C)CCC[C@@](C)(C(=O)O)[C@@H]1CC2` is -22%; for `CNC(=O)c1cnn(-c2nc(N)c3ncn([C@@H]4O[C@H](CO)[C@@H](O)[C@H]4O)c3n2)c1` it is -18.4%.
Turning to `Cc1ccccc1C(C(=O)NC1CCCC1)N(C(=O)Cn1cnc2ccccc21)c1cccc(F)c1` (stereo unspecified), the activation is -4.95%.
Turning to `NC1=N[C@@]2(c3cc(NC(=O)c4ccc(F)cn4)ccc3F)COC[C@@H]2CS1`, the activation is 87.4%.
Regarding `CCCCCCCCCCCCCCNCCO`, the activation is -16.7%.
On the same count and under the same terms, the figure for `CC(=O)N[C@@H](CO)C(=O)N[C@@H](CC(=O)O)C(=O)N[C@@H](CCCCN)C(=O)N1CCC[C@H]1C(=O)O` (Ac-SDKP-OH) is -24.3%; for `CCCCOC(=O)c1ccc(N)cc1` it is 19.8%.
Take `CC[C@]1(O)C[C@@H]2CN(CCc3c([nH]c4ccccc34)[C@@](C(=O)OC)(c3cc4c(cc3OC)N(C=O)[C@@H]3C45CCN4CC=C[C@](CC)([C@H]45)[C@@H](OC(C)=O)[C@]3(O)C(=O)OC)C2)C1` (stereo partly specified): the activation was -1.44%.
The same measure, in the same setting: the figure for `C[C@@H]1CC=CC=CC=CC=C[C@@H](O[C@@H]2O[C@H](C)[C@@H](O)[C@H](N)[C@H]2O)C[C@@H]2O[C@](O)(C[C@@H](O)C[C@@H]3O[C@@H]3C=CC(=O)O1)C[C@H](O)[C@@H]2C(=O)O` is -2.86%; for `OCCOCCN1CCN(C2=Nc3ccccc3Sc3ccccc32)CC1` it is 7.53%.
Same read-out and setting: the figure for `Cc1cc(O)c(C)c(C)c1O` is 17.5%.
Still for that read-out and setting: the same measure for `Nc1c(CC(=O)O)cccc1C(=O)c1ccc(Br)cc1`: -3.95%.
On to `C=C1CCC2[C@](C)(CO)C(O)CC[C@]2(C)C1CC=C1C(=O)OCC1O` (stereo partly specified), for which the activation is -28.9%.
The same measure, in the same setting: the same measure for `NCC[C@H](O)C(=O)N[C@@H]1C[C@H](N)[C@@H](O[C@H]2O[C@H](CN)[C@@H](O)[C@H](O)[C@@H]2O)[C@H](O)[C@@H]1O[C@H]1O[C@H](CO)[C@@H](O)[C@H](N)[C@@H]1O`: -2.51%.
On the same count and under the same terms, the same measure for `C/C=C1\[C@H]2C=C(C)C[C@]1(N)c1ccc(=O)[nH]c1C2`: 5.08%.
`COc1cc(N2CCN(C)CC2)ccc1Nc1nc(N)c(C(=O)c2c(Cl)cccc2Cl)s1`: the activation is -2.41%.
Consider `O=S(=O)(O)c1cc(I)c(O)c2ncccc12`, for which the activation was 11.7%.
Still for that read-out and setting: the same measure for `CC(C)(O)CC[C@@H](O)[C@](C)(O)[C@H]1CC[C@@]2(O)C3=CC(=O)[C@@H]4C[C@@H](O)[C@@H](O)C[C@]4(C)[C@@H]3CC[C@]12C`: -14.8%; for `CC(=O)N(CC(=O)N(C)C)c1ccccc1`: -7.53%; for `CCOC(=O)c1ccc(O)c(O)c1`: -23.2%.
On to `O=c1c(-c2ccccc2)c1-c1ccccc1`, for which the Potency was 30.9 µM (active).
On to `CCCCC(=O)OCC(=O)[C@H]1[C@H](C)C[C@H]2[C@@H]3C[C@H](F)C4=CC(=O)C=C[C@]4(C)[C@@]3(F)[C@@H](O)C[C@@]21C`, for which the activation was -6.21%.
With `CC1(C)S[C@H]2[C@H](NC(=O)[C@@H](N)c3ccc(O)cc3)C(=O)N2[C@@H]1C(=O)O`, the activation was -5.39%.
Still for that read-out and setting: the same measure for `O=C(CN1CCNCC1)NC1CCCCC1`: 7.53%; for `COC1=C2C[C@@H](C)C[C@H](OC)[C@@H](O)[C@@H](C)C=C(C)[C@H](OC(N)=O)[C@@H](OC)C=CC=C(C)C(=O)NC(=CC1=O)C2=O`: -17.1%; for `O=c1[nH]cnc2nc[nH]c12`: -9.6%.
Still for that read-out and setting: the same measure for `CCCCOc1cc(C(=O)NCCN(CC)CC)c2ccccc2n1`: 0%.
Still for that read-out and setting: the figure for `CCC[C@@H](NC(=O)[C@@H]1[C@H]2CCC[C@@H]2CN1C(=O)[C@@H](NC(=O)[C@@H](NC(=O)c1cnccn1)C1CCCCC1)C(C)(C)C)C(=O)C(=O)NC1CC1` is 19.1%; for `CC(=O)Nc1ccc(/C=N/NC(N)=S)cc1` it is -14.2%.
On to `COc1ccc(-c2cc(C(F)F)nn2-c2ccc(S(N)(=O)=O)cc2)cc1F`, for which the activation was -21.8%.
The same measure, in the same setting: the same measure for `CCCc1c2oc(C(=O)O)cc(=O)c2cc2c(=O)cc(C(=O)O)n(CC)c12`: -10%; for `CCCCCC(N)=O`: -17.5%.
On to `Cn1cc(C2=C(c3cn(CCCN)c4ccccc34)C(=O)NC2=O)c2ccccc21`, for which the Potency is 24.3 µM (active).
Regarding `CCCN(CCC)S(=O)(=O)c1ccc(C(=O)O)cc1`, the activation is 8.47%.
Same read-out and setting: the same measure for `CCOc1cc(OCC)c(C(=O)CCC(=O)O)cc1OCC`: -15.3%.
Regarding `O=C(O)C(=O)Nc1cccc(C2=NN=N[N]2)c1`, the activation was 19.6%.
Still for that read-out and setting: the figure for `Cn1c([N+](=O)[O-])cnc1COC(N)=O` is -9.6%.
On the same count and under the same terms, the same measure for `N#C/C(=C1/SC[C@@H](c2ccc(Cl)cc2Cl)S1)n1ccnc1`: -25.9%; for `CSc1ccc(/C=C2/C(C)=C(CC(=O)O)c3cc(F)ccc32)cc1`: -8.47%; for `COC(=O)C1=C(C)NC(C)=C(C(=O)OCC(C)=O)C1c1ccccc1[N+](=O)[O-]` (stereo unspecified): 1.69%.
Turning to `CCOC(=O)c1ccc(N)cc1`, the activation is 8.37%.
For `CC(=O)OC[C@H]1O[C@@H](OC(C)=O)[C@H](OC(C)=O)[C@@H]1OC(C)=O`, the activation is 28.8%.
On the same count and under the same terms, the figure for `Cc1ccc(S(=O)(=O)NC(=O)NC2CCCC2)cc1` is 23.2%; for `Cc1c(C)n(CCN(C)C)c2ccc(C(=O)OCCN(C)C)cc12` it is -11.9%; for `CC1(C)OC(=O)NC1=O` it is -15.3%.
Still for that read-out and setting: the figure for `CCCCC1(COC(=O)CCC(=O)O)C(=O)N(c2ccccc2)N(c2ccccc2)C1=O` is -7.34%; for `COc1cc(N)c(Cl)cc1C(=O)NC1CCN(CCCOc2ccc(F)cc2)CC1OC` (stereo unspecified) it is 13%.
Same read-out and setting: the figure for `Cc1noc(NS(=O)(=O)c2ccc(N)cc2)c1C` is 9.21% and -0.487%; for `O=C(OCC1(COC(=O)c2cccnc2)CCCC(COC(=O)c2cccnc2)(COC(=O)c2cccnc2)C1O)c1cccnc1` it is -11.7%; for `O=C(O)C1=CO[C@@H](O[C@@H]2O[C@H](CO)[C@H](O)[C@H](O)[C@H]2O)[C@@H]2C(CO)=CC[C@H]12` it is 30.5%.
As to `CC(C)[N+]1(C)[C@@H]2CC[C@H]1CC(OC(=O)C(CO)c1ccccc1)C2` (stereo partly specified), the activation was 33.8%.
The same measure, in the same setting: the figure for `O=C(O)CCC(=O)Nc1ccc(S(=O)(=O)Nc2nccs2)cc1` is -3.95%.
On the same count and under the same terms, the same measure for `CC(C)(c1ccc(O)cc1)c1ccc(O)cc1`: -17.5%.
The same measure, in the same setting: the figure for `C[C@@H]1[C@H](C)CC[C@]2(C(=O)O)CC[C@]3(C)C(=CC[C@@H]4[C@@]5(C)C[C@@H](O)[C@H](O)[C@@](C)(CO)[C@H]5CC[C@]43C)[C@@H]12` is 36.3%.
